Screening data as filed in PubChem.
These entries were drawn from the full list.
aSyn UTR act – Activators via SNCA 5'UTR binding, MLPCN. alpha-synuclein 5'UTR reporter, activators screen. AID 1814. 300,000 compounds, 7.1% hits. activity score, % (tested at 7.5 µM), hits read low; in the data active = activity score below about -60%
Of the large screens only hits and unclear results are named; the others gave an inactive call.

COCc1nc2ccccc2n1Cc1ccc(Br)cc1	aSyn UTR act -79.9
CC(C)Sc1ccc(C(=O)Nc2ccc(F)cc2F)cn1	aSyn UTR act -140
O=C(COc1ccccc1)NC1CCCCCCC1	aSyn UTR act -67
Cc1cc(/C=C2\SC(N)=NC2=O)c(C)n1-c1ccc(F)cc1	aSyn UTR act -62.3
Cc1nn2c(N)c(-c3ccccc3)cnc2c1-c1ccc(Cl)cc1	aSyn UTR act -193.5
O=C(Nc1ccccc1Cl)c1ccc([N+](=O)[O-])o1	aSyn UTR act -139
Cc1cc(N(C)/N=C/c2ccccc2)nc(-c2ccccc2O)n1	aSyn UTR act -119
O=C(NCc1ccccc1)c1cccc(COc2ccc(Cl)cc2)c1	aSyn UTR act -162
CC(=O)c1sc(-c2ccc(F)cc2F)nc1C	aSyn UTR act -75
CC(=O)c1sc(Nc2nc3ccc(F)cc3s2)nc1C	aSyn UTR act -216
CCN(CC)c1ccc2c(-c3ccc(S(=O)(=O)O)cc3S(=O)(=O)[O-])c3ccc(=[N+](CC)CC)cc-3oc2c1	none
C=CCn1cccc(C(=O)Nc2ccc(N(C)C)cc2)c1=O	aSyn UTR act -104.3
COc1cccc(C(=O)NC(=S)Nc2ccc(N(C)C)cc2)c1	aSyn UTR act -185
O=C(Cn1cc(C(=O)C2CC2)c2ccccc21)NCc1ccccc1	aSyn UTR act -81
Oc1cccc(/C=N/c2c(-c3ccco3)nc3ccccn23)c1	aSyn UTR act -72
O=C(CSc1nnnn1-c1ccccc1)NC(=O)Nc1ccc2c(c1)OCCO2	aSyn UTR act -86
C/C(=N/N1CCN(c2ccccc2)CC1)c1cccc([N+](=O)[O-])c1	aSyn UTR act -70
O=C(NC1CCCC1)c1cc(-c2ccc(F)cc2)on1	aSyn UTR act -322
COc1ccccc1-n1cnc2sc(-c3ccccc3)cc2c1=O	aSyn UTR act -142.3
CN(C)CCNC(=O)c1cc2sc3ccccc3c2s1	aSyn UTR act -127
O=C(Nc1ccc2[nH]c(=S)sc2c1)c1ccccc1	aSyn UTR act -138.4
O=C(NCc1cccs1)c1cc(-c2ccccc2)on1	aSyn UTR act -112
CCOc1ccc(CC(=O)Nc2ccc(-c3ccc4nnc(C)n4n3)cc2)cc1	aSyn UTR act -87
O=C(NCc1ccco1)Nc1ccc2nsnc2c1	aSyn UTR act -76
O=C(NC(=S)NC1CCCCC1)c1ccccc1	aSyn UTR act -95
Cc1ccc(-c2nc3ccccn3c2NCc2ccc3c(c2)OCO3)cc1	aSyn UTR act -163
O=C(OCc1ccccn1)c1ccc(COc2ccc3ccccc3c2)o1	aSyn UTR act -104
CCCS/C(N)=N/N=C/c1cc(C)ccc1O	aSyn UTR act -138
COc1cccc(OCCNc2cc(N3CCOCC3)ccc2[N+](=O)[O-])c1	aSyn UTR act -78
COc1ccccc1N1CCN(/N=C/c2ccc(Cl)c([N+](=O)[O-])c2)CC1	aSyn UTR act -128
Nc1ncccc1OCc1ccc(Cl)c(Cl)c1	aSyn UTR act -149
COC(=O)Nc1nc(-c2ccccc2)c(C(=O)c2ccccc2)s1	none
O=C(c1cc(-c2ccc(Br)cc2)on1)N1CCCCCC1	aSyn UTR act -145
Cc1ccc(C)c(NC(=O)c2cc3ccccn3n2)c1	aSyn UTR act -195.7
Nc1ccc(-c2cc(N)n(-c3ccccc3)n2)cc1	aSyn UTR act -103.9
O=C(Nc1ccc2oc(=O)ccc2c1)c1cc2ccccc2o1	aSyn UTR act -177
O=C(Nc1ccc(F)cc1F)c1cc2nc3c(c(C(F)(F)F)n2n1)CCCC3	aSyn UTR act -78.8
Cc1cc(C)c2nc(-n3nc(C)cc3N)cc(C)c2c1	aSyn UTR act -162
COc1cccc(-c2cc(C(=O)Nc3ccc4c(c3)OCO4)no2)c1	aSyn UTR act -66
Cc1cc(NC(=O)c2noc3c2CCc2ccccc2-3)no1	aSyn UTR act -77
Cc1ccc2nc(NNC(=O)c3ccc(S(=O)(=O)N4CCc5ccccc5C4)cc3)sc2c1	none
CN(C)c1ccc(NC(=S)NC23CC4CC(CC(C4)C2)C3)cc1	aSyn UTR act -129
CC(=O)c1ccc(N=Nc2ccc(C)cc2)cc1	none
COc1ccc(CNC(=O)CSc2nnc(NC(=O)c3ccccc3F)s2)cc1	aSyn UTR act -68.6
O=C1/C(=C/Nc2cccc([N+](=O)[O-])c2)CCc2ccccc21	aSyn UTR act -186.3
O=C(NC(=O)N1CCN(c2ccccc2)CC1)c1ccc(Cl)cc1	aSyn UTR act -66
Clc1ccc(-n2nnc(-c3cccnc3)n2)cc1Cl	aSyn UTR act -157
CC(=O)Nc1cccc(NC(=O)C(=O)c2cn(CC(=O)N3CCCCC3)c3ccccc23)c1	aSyn UTR act -121.5
O=C(NCCc1ccc(F)cc1)NC12CC3CC(CC(C3)C1)C2	aSyn UTR act -117
O=C1CC(c2cc(Br)ccc2F)c2cc3c(cc2N1)CCC3 (centres undefined)	none
N/C(=N\OC(=O)c1ccc(Cl)cc1[N+](=O)[O-])c1cccnc1	aSyn UTR act -103.6
O=C(Nc1ccc(SC(F)F)cc1)c1ccc(F)cc1	aSyn UTR act -162.8
COc1ccc(CCc2nnc(CCC(=O)NCc3cc(C(C)C)no3)o2)cc1	aSyn UTR act -99
